A short description of assay [1]: cAMP Responsive Elements (CRE) small molecule antagonists, cell-based qHTS assay: qHTS cell viability counter screen (AID 2060913). Further: nearly all actives have a fitted effect of over 40% in size. Summed up: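 Cytotoxicity counter screen multiplexed with the CRE-bla antagonist read: HEK293T cells in DMEM with dialyzed FBS and 25 mM HEPES were treated 3 hrs under 0.25 uM final NKH477, then viability measured by CellTiter-Glo luminescence.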
(In general: Quantitative high-throughput screening tests each substance at several concentrations.)

Assay [2] is described as follows: cAMP Responsive Elements (CRE) small molecule agonists, cell-based qHTS assay: qHTS cell viability counter screen (AID 2060914).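 Further: viability read after 3 h of compound exposure; nearly all actives have a fitted effect of over 50% in size.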 Put shortly:
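CRE-bla HEK293T cells in 10% dialyzed FBS medium were exposed to compounds for 3 h at 37C after 18 h plating. CellTiter-Glo was then added in the same wells, and luminescence was read after 30 min at room temperature.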

SMILES strings stand for the structures. Inconclusive results are not listed. Values without a mark were called inactive. Active and inactive are the calls of the source. The call rests on the fitted dose curve; in most records, active means well fitted cell-killing curve with a large enough effect in the repeat runs; inconclusive means weak or mixed curves, or effect the other way; inactive means flat fitted curve, though single readings scatter.
Potency means the concentration at half of the fitted maximal effect.

Turning to `CC1(C)COP(Oc2ccccc2)OC1`, the Potency result in assay [1] and in assay [2] was “inactive” each time.

Turning to `COP(=S)(NC(C)C)Oc1ccc(C)cc1[N+](=O)[O-]` (centres undefined), the Potency entry in assay [1] and in assay [2] was “inactive” in each case.

For the molecule `COC(=O)NS(=O)(=O)c1ccc(N)cc1`, the Potency entry in assay [1] and in assay [2] was “inactive” in each case.

`C1CCC2CCCCC2C1` (centres undefined): the Potency entry in assay [1] and in assay [2] was “inactive” throughout.

For `CC(C)Oc1cc(-n2nc(C(C)(C)C)oc2=O)c(Cl)cc1Cl`, the Potency entry in assay [1] and in assay [2] was “inactive” in each case.

With `C[N+]1(C)CCCCC1`, the Potency result in assay [1] and in assay [2] was “inactive” in each case.

Consider `CCC[CH2][Sn]([CH2]CCC)([CH2]CCC)[O][Sn]([CH2]CCC)([CH2]CCC)[CH2]CCC`, for which the Potency in assay [1] is 1.5 µM (active); in assay [2], 1.34 µM (active).

For `Oc1cc(Cl)cc(Cl)c1`, the Potency result in assay [1] and in assay [2] was “inactive” throughout.

For `Clc1ccc(C(c2ccc(Cl)cc2)C(Cl)Cl)cc1`, in assay [1], the Potency entry is “inactive”. For the same molecule, in assay [2], the Potency was 62.1 µM (active).

Take `Cc1ccc([N+](=O)[O-])cc1`: the Potency entry in assay [1] and in assay [2] was “inactive” each time.

Consider `ClC(Cl)Br`, for which the Potency result in assay [1] and in assay [2] was “inactive” in each case.

For `COC(=O)[C@@H](N)CCCN/C(N)=N/[N+](=O)[O-]`, the Potency entry in assay [1] and in assay [2] was “inactive” each time.

Take `CC1CCC(C(C)C)C(OC(=O)c2ccccc2N)C1` (centres undefined): the Potency is 47.9 µM (active) in assay [1] and 53.7 µM (active) in assay [2].

Regarding `CCN(CC)C(=O)C(C)Oc1cccc2ccccc12` (centres undefined), the Potency entry in assay [1] and in assay [2] was “inactive” each time.

For the molecule `C=C1CC[C@@]2(O)[C@H]3Cc4ccc(O)c5c4[C@@]2(CCN3CC2CC2)[C@H]1O5`, the Potency result in assay [1] and in assay [2] was “inactive” throughout.

As to `COP(=S)(Oc1cc(Cl)c(Br)cc1Cl)c1ccccc1` (centres undefined), the Potency entry in assay [1] and in assay [2] was “inactive” throughout.

Regarding `N#Cc1ccncc1`, the Potency entry in assay [1] and in assay [2] was “inactive” throughout.

In the case of `CC(C)c1ccc(NC(=O)N(C)C)cc1`, the Potency result in assay [1] and in assay [2] was “inactive” each time.

With `NC1(c2ccccc2)CCCCC1`, the Potency entry in assay [1] and in assay [2] was “inactive” throughout.

Turning to `BrCC(Br)c1ccccc1` (centres undefined), the Potency result in assay [1] and in assay [2] was “inactive” each time.

On to `Nn1cnnc1`, for which the Potency entry in assay [1] and in assay [2] was “inactive” each time.

As to `CC1(C)CN=C(NN=C(/C=C/c2ccc(C(F)(F)F)cc2)/C=C/c2ccc(C(F)(F)F)cc2)NC1`, the Potency result in assay [1] and in assay [2] was “inactive” each time.

Regarding `CC(C=O)Cc1ccc2c(c1)OCO2` (centres undefined), the Potency result in assay [1] and in assay [2] was “inactive” throughout.

As to `CC(C)CC(C)Nc1ccc(Nc2ccccc2)cc1` (centres undefined), the Potency result in assay [1] and in assay [2] was “inactive” each time.

Turning to `C=CCSSCC=C`, the Potency result in assay [1] and in assay [2] was “inactive” throughout.

Regarding `C=CCOCC1CO1` (centres undefined), the Potency entry in assay [1] and in assay [2] was “inactive” in each case.

As to `O=[N+]([O-])c1cc(Cl)c(Cl)c(Cl)c1`, the Potency result in assay [1] and in assay [2] was “inactive” throughout.

With `CCSC(=O)Cl`, the Potency result in assay [1] and in assay [2] was “inactive” throughout.

Consider `CC(=O)[O][Pb]([c]1ccccc1)([c]1ccccc1)[c]1ccccc1`, for which the Potency was 18 µM (active) in assay [1] and 24.3 µM (active) in assay [2].

For `Cn1c(N)nc2c3cccnc3ccc21`, the Potency entry in assay [1] and in assay [2] was “inactive” throughout.

Regarding `CC(C)=C[C@@H]1[C@@H](C(=O)OCc2coc(Cc3ccccc3)c2)C1(C)C`, the Potency entry in assay [1] and in assay [2] was “inactive” throughout.

`O=C1CCCCC1Cl` (centres undefined): the Potency entry in assay [1] and in assay [2] was “inactive” in each case.

As for `ClCc1ccccc1CCl`, the Potency entry in assay [1] and in assay [2] was “inactive” throughout.

For `CC1(C)CC(=O)CC(C)(C)N1[O]`, the Potency entry in assay [1] and in assay [2] was “inactive” each time.

With `CC(Oc1cccc(Cl)c1)C(=O)O` (centres undefined), the Potency entry in assay [1] and in assay [2] was “inactive” in each case.

As to `c1ccc2c(c1)cc1ccc3cccc4ccc2c1c34`, the Potency entry in assay [1] and in assay [2] was “inactive” throughout.

Regarding `O=C(O)CCCc1ccc(N(CCCl)CCCl)cc1`, the Potency result in assay [1] and in assay [2] was “inactive” in each case.

Consider `CC(C)(Cl)Cl`, for which the Potency entry in assay [1] and in assay [2] was “inactive” throughout.

For `CN1C(=O)CN=C(c2ccccc2)c2cc(Cl)ccc21`, the Potency entry in assay [1] and in assay [2] was “inactive” throughout.

With `O=C(O)CCCCCCNC1c2ccccc2CCc2ccccc21`, the Potency result in assay [1] and in assay [2] was “inactive” throughout.

In the case of `Cc1ccc2c(C)cccc2c1`, the Potency entry in assay [1] and in assay [2] was “inactive” in each case.

Take `CN[C@@H](C)[C@H](O)c1ccccc1`: the Potency entry in assay [1] and in assay [2] was “inactive” throughout.

In the case of `CCCN`, the Potency result in assay [1] and in assay [2] was “inactive” throughout.

Consider `CCCCNP(N)(N)=S`, for which the Potency result in assay [1] and in assay [2] was “inactive” in each case.

Take `CCCC[N+]1(C)CCCC1`: the Potency result in assay [1] and in assay [2] was “inactive” each time.

As to `CC(C)(C#N)C(C)(C)C#N`, the Potency entry in assay [1] and in assay [2] was “inactive” throughout.

For the molecule `C=CCc1cc(OC)c2c(c1)OCO2`, the Potency entry in assay [1] and in assay [2] was “inactive” each time.

For the molecule `CC(C)COC(=O)c1ccccc1C(=O)OCC(C)C`, the Potency entry in assay [1] and in assay [2] was “inactive” in each case.

Regarding `O=C(O)COc1ccc(Cl)cc1`, the Potency entry in assay [1] and in assay [2] was “inactive” each time.

In the case of `Cl/C=C\CCl`, the Potency entry in assay [1] and in assay [2] was “inactive” throughout.

With `O=C(CCCCl)c1ccc(F)cc1`, the Potency entry in assay [1] and in assay [2] was “inactive” throughout.

For the molecule `C[C@@H]1CC2=CC(=O)CC[C@@H]2[C@H]2CC[C@@]3(C)[C@@H](CC[C@]3(C)O)[C@@H]21`, the Potency entry in assay [1] and in assay [2] was “inactive” in each case.

These data come from PubChem BioAssay (Tox21).
